Reference: PubChem BioAssay (Tox21)
Results filed as inconclusive are left out. Entries that show only a call come without a potency. Values without a mark were called inactive. Activity calls are given as the source filed them. Calls follow the shape of the dose curve; as a rule, active = well fitted cell-killing curve with a large enough effect in the repeat runs; inconclusive = weak or mixed curves, or effect the other way; inactive = flat fitted curve, though single readings scatter.

Experiments:
[1] = cAMP Responsive Elements (CRE) small molecule antagonists, cell-based qHTS assay: qHTS cell viability counter screen (AID 2060913); also: nearly all actives have a fitted effect of over 40% in size
Summary of the method: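 CRE-bla HEK293T cells were seeded in assay medium with 10% dialyzed FBS, incubated 18 hrs at 37 C, then exposed to compounds plus 0.25 uM final NKH477 for 3 hrs. Viability was read by CellTiter-Glo luminescence after 30 min, in the same wells.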

[2] = cAMP Responsive Elements (CRE) small molecule agonists, cell-based qHTS assay: qHTS cell viability counter screen (AID 2060914); also: nearly all actives have a fitted effect of over 50% in size
Summary of the method: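 In the same wells as the reporter read, viability of CRE-bla HEK 293T cells was quantified by CellTiter-Glo luminescence after a 3 h compound exposure.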

Structure (SMILES)	Potency [1]	Potency [2]	viability change, negative = cytotoxic [1]	activity change, negative = cytotoxicity [2]
CC(C=O)Cc1ccc(C(C)C)cc1 (centres undefined)	inactive	inactive		
CC1(C)C(C=C(Cl)Cl)C1C(=O)OCc1cccc(Oc2ccccc2)c1 (centres undefined)	inactive	inactive		
CCOC(=S)SSC(=S)OCC	inactive	inactive		
Oc1cccc(O)c1O	inactive	inactive		
Cc1ccc(-n2[nH]c(C)c(N=Nc3cccc(-c4cccc(C(=O)O)c4)c3O)c2=O)cc1C	inactive	inactive		
Nc1ccc2c(c1)C(=O)c1ccccc1C2=O	inactive	inactive		
Nc1nc2c(ncn2COCCO)c(=O)[nH]1	inactive	inactive		
O	inactive	inactive		
Cc1ccc(/C=N/n2c(-c3ccccc3)csc2=S)cc1	inactive	inactive		
CN(C)CCOCCN(C)C	inactive	inactive		
COc1ccc(C(=O)c2ccccc2O)c(O)c1	inactive	inactive		
O=C1CC2(CCCC2)CC(=O)N1	inactive	inactive		
CCOC(=O)OCC	inactive	inactive		
CCC(OCCCOC)OC(C)=O (centres undefined)	inactive	inactive		
CC(CO)c1ccccc1 (centres undefined)	inactive	inactive		
O=C(Oc1ccccc1)c1ccccc1O	inactive	inactive		
O=C(O)/C=C/c1ccccc1	inactive	inactive		
c1ccc2sc(SN3CCOCC3)nc2c1	inactive	inactive		
CNC(=O)Nc1ccc(Cl)c(Cl)c1	inactive	inactive		
CCC1=C(C)CN(C(=O)NCCc2ccc(S(=O)(=O)NC(=O)NC3CCC(C)CC3)cc2)C1=O (centres undefined)	inactive	inactive		
Cc1ccc(S(=O)(=O)O)c(C)c1	inactive	inactive		
O=C1c2cccc3c2[C@H](CCC3)CN1[C@@H]1CN2CCC1CC2	inactive	inactive		
Cc1nc2sccn2c(=O)c1CCN1CCC(=C(c2ccc(F)cc2)c2ccc(F)cc2)CC1	inactive	inactive		
COc1cc2nc(Cl)nc(N)c2cc1OC	inactive	inactive		

Structure (SMILES)	Potency [1]	Potency [2]	viability change, negative = cytotoxic [1]	activity change, negative = cytotoxicity [2]
ON=C1CCCC1	inactive	inactive		
Cc1cc(C)cc(OCC2CNC(=O)O2)c1 (centres undefined)	inactive	inactive		
CC(=O)Nc1ccc(C(=O)O)cc1	inactive	inactive		
Cc1cc(C)c(N)c(Cl)c1	inactive	inactive		
Cc1ncc(COP(=O)(O)O)c(C=O)c1O	inactive	inactive		
C=CC(=C)CC/C=C(\C)CCC=C(C)C			13.3% [at 18.9 µM]	-3.29% [at 18.9 µM]
c1ccc2c(c1)ccc1ccccc12	inactive	inactive		
CCNc1ccccc1	inactive	inactive		
O=C(O)C(Cc1cc(I)c(O)c(I)c1)c1ccccc1 (centres undefined)	inactive	inactive		
Cc1cccc(C(C)(C)C)c1O	inactive	inactive		
CC(O)(P(=O)(O)O)P(=O)(O)O	inactive	inactive		
C/C=C/C=C/COC(=O)C(C)C	inactive	inactive		
Nc1cc(C(Cl)=C(Cl)Cl)c(S(N)(=O)=O)cc1S(N)(=O)=O	inactive	inactive		
O=[N+]([O-])c1cc(N(CCO)CCO)ccc1NCCO	inactive	inactive		
c1cc(-c2ccncc2)ccn1	inactive	inactive		
OCCOCC#CCOCCO	inactive	inactive		
O=C(Oc1ccccc1)c1ccc(O)cc1	inactive	inactive		
CC(=O)Oc1cccc(C)c1	inactive	inactive		
CC1(C)S[C@@H]2[C@H](N=CN3CCCCCC3)C(=O)N2[C@H]1C(=O)O	inactive	inactive		
CC(=O)Nc1ccc(S(N)(=O)=O)cc1	inactive	inactive		
CC(C)CCCCCCOC(=O)CCCCC(=O)OCCCCCCC(C)C	inactive	inactive		
OC(CCCN1CCCCC1)(c1ccccc1)c1ccccc1	inactive	inactive		
O=C(CCCN1CC=C(n2c(=O)[nH]c3ccccc32)CC1)c1ccc(F)cc1	inactive	inactive		
CC(C)Cn1cnc2c1c(=O)n(C)c(=O)n2C	inactive	inactive		

Structure (SMILES)	Potency [1]	Potency [2]	viability change, negative = cytotoxic [1]	activity change, negative = cytotoxicity [2]
Nc1c(Cl)cc(Cl)cc1[N+](=O)[O-]	inactive	inactive		
O=C1O[C@@H]2[C@@H](O)[C@H](O)O[C@@H]2[C@H]1O	inactive	inactive		
Cc1cccc(C)c1NC(=O)c1ccc(N)cc1	inactive	inactive		
CC(=O)CC(=O)Nc1ccc(C)cc1C	inactive	inactive		
CCOCOCC	inactive	inactive		
Oc1cccc2ccccc12	inactive	inactive		
Cc1cc2c(OCC(CNC(C)(C)C)OC(=O)c3ccccc3)cccc2[nH]1 (centres undefined)	inactive	inactive		
CC(C)CCOCCC(C)C	inactive	inactive		
CC(C)(O)C(=O)c1ccccc1	inactive	inactive		
Nc1ccc(C(=O)N2CC3CC(CN(Cc4ccccc4)C3)C2)cc1	inactive	inactive		
CN1CCN(CCCN2c3ccccc3Sc3ccc(Cl)cc32)CC1	inactive	inactive		
Cc1ncc(CO)c(CO)c1O	inactive	inactive		
CC(=O)OC(C)C	inactive	inactive		
Oc1ccccc1O	inactive	inactive		
COC(=O)C(C)=O	inactive	inactive		
CC(=O)OC(C)(C)Cc1ccccc1	inactive	inactive		
CCCCOc1ccc(OCCCN2CCOCC2)cc1	inactive	inactive		
CCCCC(CC)COC(=O)c1ccc(N(C)C)cc1 (centres undefined)	inactive	inactive		
O=C(O)c1ccccc1Cl	inactive	inactive		
CNC(=O)c1cnn(-c2nc(N)c3ncn([C@@H]4O[C@H](CO)[C@@H](O)[C@H]4O)c3n2)c1	inactive	inactive		
Nc1ncnc2c1ncn2Cc1c(F)cccc1Cl	inactive	inactive		
C=C(C)c1ccccc1	inactive	inactive		
N#Cc1ccc(C(=O)O)cc1	inactive	inactive		
C/C=C/C(=O)C1=C(C)CCCC1(C)C	inactive	inactive		
